# Source: PubChem BioAssay (NCATS)
# Values joined by “and” are separate entries in the source; they are usually repeats but may differ in a detail not shown here. Identical values can stand only once. Records with an inconclusive call do not appear. A call without a number means that no potency is given here. Active and inactive are the calls of the source. Unless noted, the call rests on the fitted dose curve; in most records, active means well fitted curve in the direction sought with a large enough effect; inconclusive means small, poorly fitted or top-dose-only effect, or another doubt; inactive means no such curve, though single readings can be large; an effect the other way counts as inactive or inconclusive.
# Assays:
# [1] = biological target: Peroxisome proliferator-activated receptor gamma (Homo sapiens) (UniProt P37231); assay: qHTS assay for small molecule agonists of peroxisome proliferator-activated receptor gamma signaling (AID 588536; active means well fitted curve in the direction sought with a large enough effect in the signal ratio, with a control signal flat, not every such curve was filed as active; the % refers to the signal ratio)
# Chain of Peroxisome proliferator-activated receptor gamma (Homo sapiens) (P37231 whole entry, looked up): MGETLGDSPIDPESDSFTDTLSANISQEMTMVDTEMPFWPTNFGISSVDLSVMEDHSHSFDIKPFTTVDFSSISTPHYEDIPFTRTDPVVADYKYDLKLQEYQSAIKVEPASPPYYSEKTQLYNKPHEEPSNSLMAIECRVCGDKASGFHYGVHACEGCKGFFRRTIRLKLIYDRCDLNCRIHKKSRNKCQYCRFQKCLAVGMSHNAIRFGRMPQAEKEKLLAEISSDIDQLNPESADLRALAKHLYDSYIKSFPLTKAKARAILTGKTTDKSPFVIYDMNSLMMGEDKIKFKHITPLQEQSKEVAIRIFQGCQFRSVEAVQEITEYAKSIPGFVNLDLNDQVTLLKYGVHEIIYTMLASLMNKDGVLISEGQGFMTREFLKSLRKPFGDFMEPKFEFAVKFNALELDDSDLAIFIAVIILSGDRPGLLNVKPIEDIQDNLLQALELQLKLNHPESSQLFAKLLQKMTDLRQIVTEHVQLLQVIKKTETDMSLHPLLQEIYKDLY
# Method in brief: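 Test agents, titrated, stimulated HEK293 UAS-bla cells overnight (16 h, 37 C). Substrate CCF4 was then added for two hours at room temperature before fluorescence reading.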
# [2] = biological target: Vitamin D3 receptor (Homo sapiens) (UniProt P11473); assay: qHTS assay for small molecule antagonists of vitamin D receptor signaling (AID 588541; calls by dose curve;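 further: receptor activated by calcitriol during compound treatment; series mostly up to about 77 µM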)
# Chain of Vitamin D3 receptor (Homo sapiens) (P11473 whole entry, looked up): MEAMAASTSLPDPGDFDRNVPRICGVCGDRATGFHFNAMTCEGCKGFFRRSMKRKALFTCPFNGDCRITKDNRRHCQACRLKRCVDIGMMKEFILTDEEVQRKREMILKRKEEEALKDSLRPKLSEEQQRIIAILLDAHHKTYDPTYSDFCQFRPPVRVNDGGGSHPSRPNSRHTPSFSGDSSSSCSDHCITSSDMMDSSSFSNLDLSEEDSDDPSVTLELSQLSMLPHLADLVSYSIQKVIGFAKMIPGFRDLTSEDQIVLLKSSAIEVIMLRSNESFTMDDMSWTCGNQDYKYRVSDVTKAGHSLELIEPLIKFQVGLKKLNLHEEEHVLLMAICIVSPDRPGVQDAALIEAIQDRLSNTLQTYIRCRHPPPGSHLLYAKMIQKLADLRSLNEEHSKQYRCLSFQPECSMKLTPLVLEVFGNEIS
# Method in brief: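 Antagonist-mode beta-lactamase reporter assay: HEK293T VDR-UAS-bla cells were exposed to titrated compound alongside 1-alpha,25-dihydroxyvitamin D3 at 3 nM final for 16 h. Values were normalized to the 50 nM agonist control and DMSO basal, with IC50 and efficacy from Hill equation fits.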
# [3] = biological target: Vitamin D3 receptor (Homo sapiens) (UniProt P11473); assay: qHTS assay for small molecule agonists of vitamin D receptor signaling (AID 588543; calls by dose curve)
# Method in brief: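 Reporter cells (HEK293T, VDR-UAS-bla) were seeded in medium with 2% charcoal-stripped serum and incubated 5 h, then compounds in concentration series were added for 16 h at 37 °C. Stimulation was scaled between DMSO basal and 50 nM 1α,25-dihydroxyvitamin D3.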
# [4] = qHTS assay for small molecule antagonists of retinoid X receptor alpha signaling (AID 588546); conditions: HEK293T RXRa-UAS-bla, beta-lactamase ratio, antagonist mode; measured here: W530 green channel, cytotoxicity proxy;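 further: cells stimulated with 9-cis-retinoic acid as agonist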
# Method in brief: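 Beta-lactamase reporter inhibition, read as CCF4 fluorescence ratio (ex 405, em 460/530 nm) after 2 h at RT. HEK293T UAS-bla cells, 2500/well, were stimulated with 9-cis-RA at 500 or 100 nM final alongside test compound for 18 h at 37 C.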
# [5] = biological target: Voltage-gated inwardly rectifying potassium channel KCNH2 (Homo sapiens) (UniProt Q12809); assay: qHTS Assay for Small Molecule Inhibitors of the Human hERG Channel Activity (AID 588834);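 further: lower thallium flux fluorescence means stronger hERG block; nearly all actives have a fitted effect of over 50% in size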; further: potency means the concentration at half of the fitted maximal effect; on activity change, negative = inhibition: top concentration of the series differs between compounds
# Chain of Voltage-gated inwardly rectifying potassium channel KCNH2 (Homo sapiens) (Q12809 whole entry, looked up): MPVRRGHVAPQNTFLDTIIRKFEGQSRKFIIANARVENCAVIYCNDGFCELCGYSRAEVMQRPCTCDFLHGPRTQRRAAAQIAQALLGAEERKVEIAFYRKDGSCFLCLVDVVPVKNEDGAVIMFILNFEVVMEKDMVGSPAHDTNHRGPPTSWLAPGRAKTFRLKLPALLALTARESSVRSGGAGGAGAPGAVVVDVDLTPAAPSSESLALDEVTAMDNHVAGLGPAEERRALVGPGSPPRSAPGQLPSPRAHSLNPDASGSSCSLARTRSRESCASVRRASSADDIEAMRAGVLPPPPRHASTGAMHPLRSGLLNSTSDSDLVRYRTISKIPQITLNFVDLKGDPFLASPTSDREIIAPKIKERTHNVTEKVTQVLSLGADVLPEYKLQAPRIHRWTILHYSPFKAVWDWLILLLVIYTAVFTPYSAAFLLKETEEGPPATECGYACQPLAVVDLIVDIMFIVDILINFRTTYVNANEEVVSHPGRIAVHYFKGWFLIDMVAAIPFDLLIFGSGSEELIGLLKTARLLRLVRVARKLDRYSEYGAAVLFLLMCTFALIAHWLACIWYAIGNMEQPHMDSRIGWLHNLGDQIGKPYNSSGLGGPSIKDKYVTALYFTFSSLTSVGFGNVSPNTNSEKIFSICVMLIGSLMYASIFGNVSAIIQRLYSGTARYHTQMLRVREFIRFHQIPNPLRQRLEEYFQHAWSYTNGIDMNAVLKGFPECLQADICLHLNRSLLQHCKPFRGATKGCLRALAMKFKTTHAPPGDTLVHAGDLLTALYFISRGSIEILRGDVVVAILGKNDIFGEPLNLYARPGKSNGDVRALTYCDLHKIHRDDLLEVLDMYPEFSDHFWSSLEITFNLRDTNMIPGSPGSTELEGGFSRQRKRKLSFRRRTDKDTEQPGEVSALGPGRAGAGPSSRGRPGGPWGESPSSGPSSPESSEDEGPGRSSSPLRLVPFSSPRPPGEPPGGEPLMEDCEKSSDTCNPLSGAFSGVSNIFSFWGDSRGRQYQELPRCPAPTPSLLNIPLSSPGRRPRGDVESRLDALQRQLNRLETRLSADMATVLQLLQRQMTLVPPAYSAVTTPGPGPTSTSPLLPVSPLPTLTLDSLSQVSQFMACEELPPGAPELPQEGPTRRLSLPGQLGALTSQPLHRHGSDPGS
# Method in brief: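 hERG-BacMam U2OS, 2000 cells/well; 0.7X FluxOR loading 1 hr RT dark; cpd ~10 min 37 °C; stim buffer; FDSS fluorescence 2 min @ 1 s; AC50 Hill fit.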
# [6] = biological target: Luciferin 4-monooxygenase (Photinus pyralis) (UniProt P08659); assay: Biochemical firefly luciferase enzyme assay for NPC (AID 624030); further: nearly all actives have a fitted effect of over 70% in size; further: potency means the concentration at half of the fitted maximal effect;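 on activity change, negative = inhibition: purified P. pyralis luciferase at 10 nM with luciferin and ATP substrate; series mostly up to about 59 µM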
# Chain of Luciferin 4-monooxygenase (Photinus pyralis) (P08659 whole entry, looked up): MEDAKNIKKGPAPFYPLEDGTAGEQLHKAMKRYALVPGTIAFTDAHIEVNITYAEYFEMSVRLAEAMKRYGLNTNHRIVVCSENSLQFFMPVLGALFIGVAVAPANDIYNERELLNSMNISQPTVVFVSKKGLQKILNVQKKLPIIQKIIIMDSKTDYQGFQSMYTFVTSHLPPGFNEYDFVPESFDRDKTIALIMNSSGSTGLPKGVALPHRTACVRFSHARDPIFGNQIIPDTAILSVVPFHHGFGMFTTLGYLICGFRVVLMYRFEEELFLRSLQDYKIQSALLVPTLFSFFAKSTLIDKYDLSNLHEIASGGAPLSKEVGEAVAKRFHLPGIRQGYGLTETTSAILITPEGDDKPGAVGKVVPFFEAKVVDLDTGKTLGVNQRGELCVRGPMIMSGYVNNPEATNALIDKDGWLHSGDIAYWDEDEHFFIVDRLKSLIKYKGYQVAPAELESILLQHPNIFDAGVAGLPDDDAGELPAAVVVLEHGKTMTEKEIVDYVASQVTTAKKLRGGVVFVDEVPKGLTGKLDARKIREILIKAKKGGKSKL
# Method in brief: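 Direct inhibition of firefly luciferase enzyme (10 nM final, 50 mM Tris Acetate) assessed by luminescence within 5 minutes. Percent activity scaled between DMSO and PTC124 positive control, with concentration-effect curves classified by fit quality and response.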
# [7] = qHTS assay for small molecule agonists of retinoid X receptor alpha signaling (AID 588544; calls by dose curve); conditions: HEK293T RXRa-UAS-bla, beta-lactamase reporter, 18 h; 530 nm emission
# [8] = biological target: Retinoic acid receptor RXR-alpha (Homo sapiens) (UniProt P19793); assay: as above
# Chain of Retinoic acid receptor RXR-alpha (Homo sapiens) (P19793 whole entry, looked up): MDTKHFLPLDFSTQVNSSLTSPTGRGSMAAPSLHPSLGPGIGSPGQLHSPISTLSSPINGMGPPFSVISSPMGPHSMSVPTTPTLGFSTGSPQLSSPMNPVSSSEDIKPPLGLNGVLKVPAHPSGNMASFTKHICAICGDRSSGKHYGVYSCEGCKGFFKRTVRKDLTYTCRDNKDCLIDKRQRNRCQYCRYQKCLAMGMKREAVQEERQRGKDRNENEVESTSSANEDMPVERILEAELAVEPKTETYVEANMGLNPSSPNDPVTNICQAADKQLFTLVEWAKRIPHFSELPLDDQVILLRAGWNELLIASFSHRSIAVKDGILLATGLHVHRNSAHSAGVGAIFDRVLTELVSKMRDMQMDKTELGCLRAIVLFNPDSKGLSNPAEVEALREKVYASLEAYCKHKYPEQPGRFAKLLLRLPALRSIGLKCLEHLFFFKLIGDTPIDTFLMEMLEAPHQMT
# [9] = biological target: Thyroid hormone receptor beta (Homo sapiens) (UniProt P10828); assay: qHTS assay for small molecule agonists of thyroid hormone receptor beta signaling (AID 588545; calls by dose curve)
# Chain of Thyroid hormone receptor beta (Homo sapiens) (P10828 whole entry, looked up): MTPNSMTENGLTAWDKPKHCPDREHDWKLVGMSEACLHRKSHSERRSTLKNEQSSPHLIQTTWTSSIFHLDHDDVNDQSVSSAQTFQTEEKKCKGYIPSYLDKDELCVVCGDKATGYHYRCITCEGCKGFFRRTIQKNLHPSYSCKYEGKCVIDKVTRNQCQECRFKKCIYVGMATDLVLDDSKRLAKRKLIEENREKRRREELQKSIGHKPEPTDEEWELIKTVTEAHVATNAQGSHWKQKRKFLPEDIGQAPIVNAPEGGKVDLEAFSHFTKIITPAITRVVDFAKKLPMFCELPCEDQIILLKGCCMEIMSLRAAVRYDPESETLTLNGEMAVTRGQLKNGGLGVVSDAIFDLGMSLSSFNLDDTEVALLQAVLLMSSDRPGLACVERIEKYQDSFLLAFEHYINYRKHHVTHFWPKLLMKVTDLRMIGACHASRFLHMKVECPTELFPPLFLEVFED
# Method in brief: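 In this cell-based screen, titrated compounds act on HEK 293 cells held in medium with 2% charcoal/dextran FBS, NEAA and pyruvate for 18 hrs at 37 C. Responses are expressed relative to T3 (10 nM) as 100% and basal DMSO as 0%.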
# [10] = biological target: Thyroid hormone receptor beta (Homo sapiens) (UniProt P10828); assay: qHTS assay for small molecule antagonists of thyroid hormone receptor beta signaling (AID 588547; active means well fitted inhibition curve with a large enough effect in the signal ratio, with a control signal flat, not every such curve was filed as active; the % refers to the signal ratio;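 further: cells stimulated with 0.4 nM T3 agonist during compound exposure; series mostly up to about 77 µM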); conditions: TR-UAS-bla HEK293, beta-lactamase ratio, antagonist mode, 18 h
# Method in brief: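 Inhibition of T3-driven (0.4nM final) beta-lactamase reporter activity was measured over 0.59 nM to 92 uM compound after 18 h at 37 C. The cells were GripTite HEK293 TR-UAS-bla in charcoal/dextran-stripped serum, with CCF4 ratio read-out and IC50 from Hill fits.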
# [11] = S16 Schwann cell viability assay (CellTiter-Glo assay) (AID 624031);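 further: cellular ATP luminescence as a viability measure; series mostly up to about 58 µM; nearly all actives have a fitted effect of over 70% in size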
# Method in brief: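 This viability control uses native rat S16 Schwann cells grown in DMEM plus 10% FBS. After a 24 h compound treatment at 37 °C, CellTiter-Glo luminescence reports ATP content, scaled against DMSO-treated and cell-free wells.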
# [12] = S16 Schwann cell PMP22 intronic element firefly luciferase assay (AID 624032); further: series mostly up to about 58 µM; nearly all actives have a fitted effect of over 30% in size
# Method in brief: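 Luciferase reporter of PMP22 intronic-element expression in stably transfected S16 rat Schwann cells, read by ONE-Glo luminescence after 24 h compound exposure at 37 C. Activity scaled between DMSO (0%) and positive-control PTC124; concentration-effect curves quality-classified.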
# [13] = biological target: Glutaminase kidney isoform, mitochondrial (Homo sapiens) (UniProt O94925); assay: qHTS for Inhibitors of Glutaminase (GLS): LOPAC Validation (AID 624146);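 further: glutamate product detected by oxidase and peroxidase coupled Amplex red fluorescence gain; series mostly up to about 46 µM; nearly all actives have a fitted effect of over 60% in size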
# Chain of Glutaminase kidney isoform, mitochondrial (Homo sapiens) (O94925 whole entry, looked up, canonical isoform): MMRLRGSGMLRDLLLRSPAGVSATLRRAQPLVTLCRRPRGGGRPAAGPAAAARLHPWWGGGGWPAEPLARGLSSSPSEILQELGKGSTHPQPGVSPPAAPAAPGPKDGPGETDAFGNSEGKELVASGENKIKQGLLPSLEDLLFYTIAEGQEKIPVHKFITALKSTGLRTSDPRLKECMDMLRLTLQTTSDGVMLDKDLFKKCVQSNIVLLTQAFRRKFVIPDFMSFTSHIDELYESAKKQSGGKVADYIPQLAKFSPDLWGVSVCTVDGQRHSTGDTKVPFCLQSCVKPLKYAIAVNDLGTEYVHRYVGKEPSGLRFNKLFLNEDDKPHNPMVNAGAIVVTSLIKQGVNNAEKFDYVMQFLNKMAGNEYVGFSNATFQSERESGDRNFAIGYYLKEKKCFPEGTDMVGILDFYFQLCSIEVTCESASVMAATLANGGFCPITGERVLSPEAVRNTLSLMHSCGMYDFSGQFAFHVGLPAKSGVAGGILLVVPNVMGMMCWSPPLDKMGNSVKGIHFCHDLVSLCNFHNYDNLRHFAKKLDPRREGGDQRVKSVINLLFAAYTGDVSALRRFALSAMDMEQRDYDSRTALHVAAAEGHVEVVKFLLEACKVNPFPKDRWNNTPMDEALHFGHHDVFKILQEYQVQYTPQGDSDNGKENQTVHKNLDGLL
# Method in brief: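 Compounds were pin-transferred onto hKGA, after which L-glutamine (1 mM solution) and a detection mix of glutamate oxidase, HRP and Amplex Red were added. Initial and 30 min RT fluorescence reads were collected.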
# [14] = qHTS of Trypanosoma Brucei Inhibitors: LOPAC Validation (AID 624147)
# Method in brief: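 Screened from lowest to highest concentration, compounds were pinned into TbPYK/substrate mixtures, and ADP (130 uM final) was added. Plates sat at room temperature for 45 min prior to Kinase-Glo Plus detection by luminescence.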
# [15] = qHTS of Nrf2 Activators: LOPAC Validation (AID 624149)
# Method in brief: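 AREc32 cells carrying an ARE-driven firefly luciferase were grown overnight in OPTI-MEM with 5% FBS, then exposed to compounds for 24 hr at 37 deg C. Luciferase signal was read after 30 min with Steady-Glo at RT.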
# [16] = HTS Assay for Allosteric Antagonists of the Human D2 Dopamine Receptor: Hit Validation in HTRF (AID 624455);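 further: stable D1 dopamine receptor cell line scored for blocking the D1 response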
# Method in brief: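 Hits were examined in an HTRF assay using cells stably expressing the D1 dopamine receptor, scoring inhibition of the D1-mediated response. The preceding primary screen tracked calcium flux after an EC80 dopamine addition in force-coupled, inducible Hek293 Trex D2 cells.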
# [17] = Cytotoxicity counterscreen for NFkB agonists and antagonists (AID 624476);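 further: cells exposed to compound for 48 hours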
# [18] = qHTS Assay for Identification of Small Molecule Agonists for NFkB Signaling Pathway. (AID 624478)
# Method in brief: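 NFkB-bla ME-180 cells (beta-lactamase reporter under NFkB response element) were plated overnight, treated with compound plus TNF alpha at 10 pM final (its EC50) for 5 hrs at 37 C, then loaded with LiveBLAzer substrate for 2 hrs.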
# [19] = qHTS Assay for Identification of Small Molecule Antagonists for NFkB Signaling Pathway. (AID 624479; calls by dose curve;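 further: pathway stimulated with TNF alpha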)
# [20] = S16 Schwann cell PMP22 intronic element beta-lactamase assay (AID 624044; calls by dose curve; further: nearly all actives have a fitted effect of over 15% in size)
# Method in brief: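 Rat S16 Schwann cells with beta-Lac driven by a PMP22 intronic element, compound-treated 24 h at 37 °C. LiveBLAzer FRET B/G read: 460 nm normalized to potassium clavulanate vs DMSO; 535 nm FRET as viability; concentration-effect curves classified.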
smiles,measurement,setting,value
COc1cc(OC)c(OC)cc1C=O,outcome,[1],inactive
same,Potency,[2],inactive
same,outcome,[3],inactive
same,max response,[4],-5.72%
same,Potency,[5],inactive
same,Potency,[6],inactive
O=P1(N(CCCl)CCCl)NCCCO1 (centres undefined),outcome,[1],inactive
same,Potency,[2],inactive
same,outcome,[3],inactive
same,max response,[7],8.36% and -10.5%
same,Potency,[8],inactive
same,outcome,[9],inactive
same,max response,[4],-4.41% and 6%
same,activity change % (negative = inhibition),[10],-0.786% (inactive)
same,Potency,[5],inactive
same,Potency,[6],inactive
same,outcome,[11],inactive
same,Potency,[12],inactive
same,Potency,[13],inactive
same,outcome,[14],inactive
same,outcome,[15],inactive
same,Potency,[16],inactive
same,outcome,[17],inactive
same,outcome,[18],inactive
same,outcome,[19],inactive
C[C@]12CCC(=O)C=C1CC[C@@H]1[C@@H]2CC[C@@]2(C)[C@H]1CC[C@]2(C)O,outcome,[3],inactive
same,max response,[7],-11.4%
same,Potency,[8],inactive
same,outcome,[9],inactive
same,max response,[4],-11.8%
same,Potency,[5],inactive
same,Potency,[6],inactive
C[C@@H]1O[C@@H]1P(=O)(O)O,Potency,[5],inactive
CC(C)NC(C)C,outcome,[1],inactive
same,Potency,[2],inactive
same,outcome,[3],inactive
same,max response,[7],-5.82%
same,Potency,[8],inactive
same,outcome,[9],inactive
same,max response,[4],-16.3%
same,Potency,[5],inactive
same,Potency,[6],inactive
same,Potency,[12],inactive
O=C(CCCN1CCC2(CC1)C(=O)NCN2c1ccccc1)c1ccc(F)cc1,Potency,[5],1.78 µM (active) and 1 µM (active)
same,Potency,[6],inactive
same,outcome,[11],inactive
same,Potency,[12],inactive
same,outcome,[20],inactive
same,Potency,[13],inactive
same,outcome,[15],inactive
same,Potency,[16],inactive
NC(=O)c1cc([N+](=O)[O-])cc([N+](=O)[O-])c1,Potency,[5],inactive
same,Potency,[6],inactive
same,outcome,[11],inactive
same,outcome,[20],inactive
COc1c2c(cc3c1OCO3)CCN(C)C2,Potency,[5],inactive
same,Potency,[6],inactive
same,outcome,[11],inactive
same,Potency,[12],inactive
O=C(N/N=C/c1ccc([N+](=O)[O-])o1)c1cc([N+](=O)[O-])cc([N+](=O)[O-])c1O,Potency,[5],inactive
same,Potency,[6],36.1 µM (active)
same,outcome,[11],inactive
same,Potency,[12],inactive
same,outcome,[20],inactive
CN1C(=O)NC(=O)C(C)(C2=CCCCC2)C1=O (centres undefined),Potency,[5],inactive
same,Potency,[6],inactive
same,outcome,[11],inactive
same,Potency,[12],inactive
NC1=NC(=O)C(c2ccccc2)O1 (centres undefined),Potency,[5],inactive
CC(C)(C)NCC(O)c1ccccc1Cl (centres undefined),Potency,[5],inactive
same,Potency,[6],inactive
same,outcome,[11],inactive
same,Potency,[12],inactive
same,Potency,[13],inactive
same,outcome,[14],inactive
same,outcome,[15],inactive
same,Potency,[16],inactive
CC(C)c1c(CN(C)C(C)Cc2ccccc2)n(C)n(-c2ccccc2)c1=O (centres undefined),Potency,[5],inactive
CCCCC/C=C\C/C=C\C/C=C\C/C=C\CCCC(=O)NCC(=O)O,Potency,[5],inactive
same,"activity change, negative = inhibition",[6],-1.65% [at 5.2 µM] (inactive)
same,"activity change, negative = cytotoxicity",[11],-23.3% [at 5.34 µM] (inactive)
same,"activity change, negative = inhibition",[12],-9.07% [at 5.34 µM] (inactive)
same,Potency,[13],inactive
same,outcome,[14],inactive
same,outcome,[15],inactive
same,Potency,[16],inactive
Cc1nnc2n1-c1ccc(Cl)cc1C(c1ccccc1Cl)=NC2,Potency,[5],inactive
same,Potency,[6],inactive
same,outcome,[11],inactive
same,Potency,[12],inactive
same,outcome,[20],inactive
CN1C(=O)CCS(=O)(=O)C1c1ccc(Cl)cc1 (centres undefined),Potency,[5],inactive
same,Potency,[6],inactive
same,outcome,[11],inactive
same,Potency,[12],inactive
same,Potency,[13],inactive
same,outcome,[14],inactive
same,outcome,[15],inactive
same,Potency,[16],inactive
